Measurements: PubChem BioAssay
Active and inactive are the calls of the source.

Assays:
[1] = binders of probe aFSTL3 on microarray, primary screen, stem cell growth factor project, biochemical, small-molecule microarray, fluorescence 635/667 (AID 1064); conditions: higher = more signal;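 further: measures binding of the biotinylated anti-FSTL3 antibody to printed compounds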
[2] = binders from COS7 lysate, DM2A8 probe, primary screen, torsin A project, cell lysate, small-molecule microarray, fluorescence 635/667 (AID 1065); conditions: higher = more signal, COS7 lysate expressing mutant human TOR1A
[3] = binders of probe aFGF2 on microarray, primary screen, stem cell growth factor project, biochemical, small-molecule microarray, fluorescence 635/667 (AID 1067); conditions: higher = more signal;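 further: measures binding of biotinylated aFGF2 protein to printed compounds on slides; z-score merges feature fluorescence and signal-to-noise across triplicate slides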
[4] = binders of probe aFGF10 on microarray, primary screen, stem cell growth factor project, biochemical, small-molecule microarray, fluorescence 635/667 (AID 1071); conditions: higher = more signal;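 further: score merges 667 nm spot intensity and signal to noise from triplicate slides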
[5] = target: Neurogenic locus notch homolog protein 2 (Homo sapiens) (UniProt Q04721); experiment: Notch2 binders on small-molecule microarrays, primary screen, biochemical, small-molecule microarray, 635 nm fluorescence, stem cell growth factors (AID 1073); conditions: Notch2 binding, higher = more signal
[6] = target: Pro-neuregulin-1, membrane-bound isoform (Homo sapiens) (UniProt Q02297); experiment: NRG1 binders on small-molecule microarrays, primary screen, psychiatric disease protein project, biochemical, small-molecule microarray, fluorescence 635/667 (AID 1075); conditions: NRG1 binding, 635 nm fluorescence, higher = more signal;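 further: score combines 667 nm spot fluorescence with signal to noise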
[7] = test system: Neuregulin-1 EGF-like domain; experiment: binders of neuregulin-1 EGF-like domain, primary screen, biochemical, small-molecule microarray, 635 nm fluorescence (AID 1081); conditions: small-molecule microarray binding, higher = more signal;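 further: binding of the protein to compounds printed on small-molecule microarray slides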
[8] = FRG1 promoter luciferase signal modulators, primary screen, FRG1 inhibition for FSHD, cell-based, C2C12 myotubes, firefly/Renilla luciferase, luminescence (AID 1084); conditions: higher = more signal, called active from +8 up or from −8 down
[9] = binders of probe aFST on microarray, primary screen, stem cell growth factor project, biochemical, small-molecule microarray, fluorescence 635/667 (AID 1086); conditions: higher = more signal;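 further: score merges 667 nm fluorescence with signal-to-noise of each printed compound spot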
[10] = binders of probe aHhip on microarray, primary screen, stem cell growth factor project, biochemical, small-molecule microarray, fluorescence 635/667 (AID 1087); conditions: higher = more signal;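 further: score merges spot fluorescence at 667nm with spot signal to noise ratio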
[11] = test system: PRMT1 (protein arginine N-methyltransferase 1); experiment: PRMT1 binders on small-molecule microarrays, primary screen, biochemical, small-molecule microarray, 635 nm fluorescence (AID 1088); conditions: small-molecule microarray binding, higher = more signal;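 further: binding of Prmt1 protein to compounds spotted on small-molecule microarray slides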
[12] = yeast growth modulation, basal conditions, primary screen, YJM789 clinical isolate, OD600, 24 h (AID 1089);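 further: growth of clinical yeast isolate S. cerevisiae YJM 789 seeded 1000 cells per well; test concentration not given here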; conditions: S. cerevisiae YJM789 growth, higher = more signal, called active from +8 up or from −8 down
[13] = fission yeast growth modulation, primary screen, strain 972, OD600, 24 h, no modulator (AID 1090);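 further: basal condition with compound alone and no growth modifier present; test concentration not given here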; conditions: S. pombe 972 growth, higher = more signal, called active from +8 up or from −8 down
[14] = S. cerevisiae growth modulation with rapamycin, primary screen, strain BY4716, OD600, 96 h (AID 1091); conditions: higher = more signal, called active from +8 up or from −8 down; further: test concentration not given here
[15] = target: Torsin-1A-interacting protein 2 (Homo sapiens) (UniProt Q8NFQ8); experiment: LULL1 binders on small-molecule microarray, primary screen, cell lysate, human LULL1 lysate, 635/667 nm fluorescence (AID 1092); conditions: hLULL1 lysate binding, 635 nm fluorescence, higher = more signal;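 further: probe is lysate of COS7 cells overexpressing human LULL1; score merges per-feature 667 nm fluorescence with signal-to-noise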
[16] = E. coli growth modulation, two-sided OD650, primary screen, E. coli filamentation project, strain DRC41, 24 h (AID 1093); conditions: OD650, 24 h, higher = more signal, called active from +8 up or from −8 down;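 further: MC1000 strain lacking acrAB efflux and sulA so SOS filamentation is blocked; test concentration not given here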
[17] = small-molecule microarray binders of probe aLefty2, primary screen, biochemical, biotinylated probe, 635/667 nm fluorescence (AID 1094); conditions: higher = more signal;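 further: score merges spot fluorescence near 667 nm with spot signal-to-noise ratio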
[18] = test system: Noggin (protein binding on small-molecule microarray); experiment: Noggin binders on small-molecule microarray, primary screen, biochemical, 635/667 nm fluorescence (AID 1095); conditions: 635 nm fluorescence, higher = more signal;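 further: score merges 667 nm feature fluorescence with signal to noise over triplicate slides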
[19] = target: Neurogenic locus notch homolog protein 3 (Homo sapiens) (UniProt Q9UM47); experiment: NOTCH3 binders on small-molecule microarray, primary screen, biochemical, 635/667 nm fluorescence (AID 1096); conditions: NOTCH3 binding, 635 nm fluorescence, higher = more signal
[20] = small-molecule microarray binders of probe aEGFR, primary screen, biochemical, biotinylated probe, 635/667 nm fluorescence (AID 1097); conditions: higher = more signal;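 further: probe is a biotinylated anti-EGFR antibody binding compounds printed on slides; score combines fluorescence near 667 nm and signal to noise of each spot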

Sequence of Torsin-1A-interacting protein 2 (Homo sapiens) (Q8NFQ8 whole entry, looked up): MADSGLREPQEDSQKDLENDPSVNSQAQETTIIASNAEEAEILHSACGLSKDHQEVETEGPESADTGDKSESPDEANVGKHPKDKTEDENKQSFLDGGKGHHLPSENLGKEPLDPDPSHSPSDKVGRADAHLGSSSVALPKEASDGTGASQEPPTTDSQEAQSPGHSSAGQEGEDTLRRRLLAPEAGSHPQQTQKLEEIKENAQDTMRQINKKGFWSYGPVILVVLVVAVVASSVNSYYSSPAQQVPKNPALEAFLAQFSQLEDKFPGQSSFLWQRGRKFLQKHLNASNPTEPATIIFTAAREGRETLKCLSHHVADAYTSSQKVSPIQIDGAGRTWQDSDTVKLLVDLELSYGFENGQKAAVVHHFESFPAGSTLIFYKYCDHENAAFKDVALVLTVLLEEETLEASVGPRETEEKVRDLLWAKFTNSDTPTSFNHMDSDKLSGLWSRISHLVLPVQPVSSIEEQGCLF
Sequence of Pro-neuregulin-1, membrane-bound isoform (Homo sapiens) (Q02297 whole entry, looked up, the tested form may be a part, canonical isoform): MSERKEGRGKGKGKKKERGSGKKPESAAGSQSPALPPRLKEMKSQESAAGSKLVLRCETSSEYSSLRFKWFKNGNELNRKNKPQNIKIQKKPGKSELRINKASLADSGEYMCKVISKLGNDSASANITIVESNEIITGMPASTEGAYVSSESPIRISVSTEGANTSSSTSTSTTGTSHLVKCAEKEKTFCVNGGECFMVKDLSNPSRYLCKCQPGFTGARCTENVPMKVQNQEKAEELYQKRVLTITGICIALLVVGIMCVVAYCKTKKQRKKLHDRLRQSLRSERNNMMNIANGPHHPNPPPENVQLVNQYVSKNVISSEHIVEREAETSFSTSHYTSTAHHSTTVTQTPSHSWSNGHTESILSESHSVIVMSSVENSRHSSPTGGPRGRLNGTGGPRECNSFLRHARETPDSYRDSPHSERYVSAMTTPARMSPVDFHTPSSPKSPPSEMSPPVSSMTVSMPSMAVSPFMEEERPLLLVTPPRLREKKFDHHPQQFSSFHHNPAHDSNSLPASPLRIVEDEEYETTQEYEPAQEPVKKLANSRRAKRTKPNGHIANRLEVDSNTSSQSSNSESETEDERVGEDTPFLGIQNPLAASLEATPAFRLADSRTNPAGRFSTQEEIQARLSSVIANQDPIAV
Sequence of Neurogenic locus notch homolog protein 2 (Homo sapiens) (Q04721 whole entry, looked up, canonical isoform): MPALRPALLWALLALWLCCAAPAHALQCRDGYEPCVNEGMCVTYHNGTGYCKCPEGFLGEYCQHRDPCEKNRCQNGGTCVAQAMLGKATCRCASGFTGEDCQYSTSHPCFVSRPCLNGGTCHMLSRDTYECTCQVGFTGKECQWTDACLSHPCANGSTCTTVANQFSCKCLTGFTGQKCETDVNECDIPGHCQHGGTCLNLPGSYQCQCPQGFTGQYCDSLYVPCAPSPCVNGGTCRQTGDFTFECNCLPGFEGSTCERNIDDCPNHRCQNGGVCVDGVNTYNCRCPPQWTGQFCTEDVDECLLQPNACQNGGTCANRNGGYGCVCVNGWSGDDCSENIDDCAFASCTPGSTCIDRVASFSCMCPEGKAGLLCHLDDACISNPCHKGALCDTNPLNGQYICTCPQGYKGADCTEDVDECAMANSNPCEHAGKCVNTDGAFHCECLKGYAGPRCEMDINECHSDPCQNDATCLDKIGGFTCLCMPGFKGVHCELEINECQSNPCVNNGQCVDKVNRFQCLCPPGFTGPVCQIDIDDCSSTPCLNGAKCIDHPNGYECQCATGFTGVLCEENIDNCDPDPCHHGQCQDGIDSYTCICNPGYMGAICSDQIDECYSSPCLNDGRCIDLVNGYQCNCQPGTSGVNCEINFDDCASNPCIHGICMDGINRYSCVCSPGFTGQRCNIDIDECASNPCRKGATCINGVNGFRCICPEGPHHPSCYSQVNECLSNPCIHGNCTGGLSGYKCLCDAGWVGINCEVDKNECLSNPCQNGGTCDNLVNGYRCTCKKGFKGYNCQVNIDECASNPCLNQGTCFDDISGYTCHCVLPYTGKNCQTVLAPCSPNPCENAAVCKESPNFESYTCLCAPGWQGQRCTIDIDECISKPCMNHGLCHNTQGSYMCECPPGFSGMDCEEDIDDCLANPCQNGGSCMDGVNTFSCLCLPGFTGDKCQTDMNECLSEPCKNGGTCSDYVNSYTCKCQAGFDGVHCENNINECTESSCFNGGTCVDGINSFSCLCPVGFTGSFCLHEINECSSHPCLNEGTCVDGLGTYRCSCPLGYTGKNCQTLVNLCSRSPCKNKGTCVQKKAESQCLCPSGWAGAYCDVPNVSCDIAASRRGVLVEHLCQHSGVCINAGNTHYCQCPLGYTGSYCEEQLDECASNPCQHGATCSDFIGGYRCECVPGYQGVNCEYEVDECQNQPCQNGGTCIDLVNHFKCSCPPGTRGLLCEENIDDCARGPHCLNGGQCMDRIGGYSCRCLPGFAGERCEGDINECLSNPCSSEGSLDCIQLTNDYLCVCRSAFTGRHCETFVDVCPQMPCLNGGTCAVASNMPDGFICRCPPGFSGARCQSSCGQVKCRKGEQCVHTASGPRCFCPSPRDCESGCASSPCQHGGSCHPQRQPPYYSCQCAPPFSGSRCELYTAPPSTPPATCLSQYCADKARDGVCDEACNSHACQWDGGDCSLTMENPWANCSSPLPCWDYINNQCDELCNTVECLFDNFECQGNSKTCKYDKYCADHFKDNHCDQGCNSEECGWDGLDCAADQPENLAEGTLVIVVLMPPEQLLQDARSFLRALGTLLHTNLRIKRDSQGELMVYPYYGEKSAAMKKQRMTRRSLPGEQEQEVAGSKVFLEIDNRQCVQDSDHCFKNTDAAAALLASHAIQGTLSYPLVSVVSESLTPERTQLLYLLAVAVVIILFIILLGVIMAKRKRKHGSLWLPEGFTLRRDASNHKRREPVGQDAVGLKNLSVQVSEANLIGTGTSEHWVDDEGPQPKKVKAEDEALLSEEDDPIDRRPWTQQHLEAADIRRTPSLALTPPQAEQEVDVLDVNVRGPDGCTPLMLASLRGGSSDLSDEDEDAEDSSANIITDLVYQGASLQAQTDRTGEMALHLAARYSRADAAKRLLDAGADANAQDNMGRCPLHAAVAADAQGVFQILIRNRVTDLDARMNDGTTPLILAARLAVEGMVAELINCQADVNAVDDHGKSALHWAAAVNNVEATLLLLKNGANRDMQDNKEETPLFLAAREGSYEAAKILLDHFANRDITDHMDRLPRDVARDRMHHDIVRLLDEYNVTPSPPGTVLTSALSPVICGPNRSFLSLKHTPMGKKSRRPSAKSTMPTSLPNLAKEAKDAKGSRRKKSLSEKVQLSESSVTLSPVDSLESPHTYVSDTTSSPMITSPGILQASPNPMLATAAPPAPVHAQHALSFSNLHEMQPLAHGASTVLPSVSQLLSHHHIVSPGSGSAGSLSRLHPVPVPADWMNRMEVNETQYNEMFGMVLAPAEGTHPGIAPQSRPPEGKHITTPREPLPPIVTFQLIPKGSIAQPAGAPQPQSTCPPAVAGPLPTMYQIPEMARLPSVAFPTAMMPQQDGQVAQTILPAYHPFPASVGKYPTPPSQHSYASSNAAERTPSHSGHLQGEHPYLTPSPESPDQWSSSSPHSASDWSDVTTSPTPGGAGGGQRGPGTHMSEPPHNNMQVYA

| SMILES | composite z-score [1] | composite z-score [2] | composite z-score [3] | composite z-score [4] | composite z-score [5] | composite z-score [6] | composite z-score [7] | z-score [8] | composite z-score [9] | composite z-score [10] | composite z-score [11] | z-score [12] | z-score [13] | z-score [14] | composite z-score [15] | z-score [16] | composite z-score [17] | composite z-score [18] | composite z-score [19] | composite z-score [20] |
| --- | --- | --- | --- | --- | --- | --- | --- | --- | --- | --- | --- | --- | --- | --- | --- | --- | --- | --- | --- | --- |
| COCCOC(=O)N1C(=O)[C@@]2(c3cc(C#CC4=CCCCC4)ccc31)[C@H](c1ccc(O)cc1)N1[C@H](c3ccccc3)[C@H](c3ccccc3)OC(=O)[C@H]1[C@@H]2C(=O)N1CCN(c2ncccn2)CC1 | 0.875 | -0.0653 | -0.141 | -0.164 | -1.58 | 0.576 | -0.0176 | 0.214 (inactive) | -0.841 | -0.277 | 0.234 | 0.358 (inactive) | 0.371 (inactive) | 0.58 (inactive) | -0.142 | -0.737 (inactive) | -0.192 | -1.1 | -0.756 | -0.348 |
| CCOC(=O)C1=CC[C@@H](c2cccc(Cl)c2)N(S(=O)(=O)c2ccc(C)cc2)C1 | 0.432 | 0.627 | 0.067 | 0.336 | 0.0142 | 1.31 | 1.2 | -2.76 (inactive) | 0.329 | -0.0994 | 0.335 | -1.89 (inactive) | -0.0856 (inactive) | 0.311 (inactive) | 2.54 | -0.363 (inactive) | 0.0771 | 0.0745 | 0.126 | -0.0803 |
| C=CCN1C(=O)[C@@]2(CCS(=O)(=O)c3ccccc3)N=C(c3ccc(OCCCO)cc3)O[C@H]2c2ccccc21 | 0.162 | 0.42 | 0.0076 | 0.362 | 1.44 | 1.72 | 1.24 | -3.77 (inactive) | 1.03 | -0.0672 | 1.54 | 0.15 (inactive) | -0.0698 (inactive) | 3.13 (inactive) | 2.88 | 0.192 (inactive) | -0.0177 | 1.43 | 1.12 | 0.154 |
| COc1ccc([Si](C)(C)[C@@H]2[C@@H](CC(=O)N3Cc4ccccc4C[C@H]3CO)O[C@]3(C(=O)N(C)c4ccccc43)[C@H]2C)cc1 | 0.279 | 0.56 | 0.0331 | 0.686 | 0.356 | 0.969 | 1.22 | -4.24 (inactive) | 0.714 | 0.202 | 1.53 | -0.912 (inactive) | 0.256 (inactive) | 1.86 (inactive) | 1.83 | -0.0789 (inactive) | 0.279 | 1.84 | 1.11 | -0.0052 |
| COc1ccc(-c2nc(-c3ccccc3)c3c(c2C)CO[Si]3(C(C)C)C(C)C)cn1 | -0.367 | 0.0662 | -0.087 | 0.296 | 0.296 | -0.199 | -0.196 | 0.702 (inactive) | -0.0377 | 0.176 | 0.569 | -0.195 (inactive) | -0.391 (inactive) | -0.0892 (inactive) | 0.498 | -1.5 (inactive) | -0.162 | 1.09 | 0.0188 | 0.0361 |
| CC(CO)N1C(=O)[C@@H]2[C@H]3C(=O)OCC=C[C@H]3OC23C=CCN(Cc2ccccc2)C(=O)[C@@H]13 (stereo not given in full) | 0.0457 | -0.31 | -0.166 | -0.166 | -0.374 | -0.622 | 0.307 | -0.282 (inactive) | -0.531 | 0.12 | -1.28 | -0.163 (inactive) | -0.528 (inactive) | -1.45 (inactive) | 1.41 | 2.31 (inactive) | -0.219 | -0.662 | 0.0095 | -0.206 |
| COc1ccc([Si](C)(C)[C@@H]2[C@@H](CCn3cc([C@H](O)c4ccccc4)nn3)O[C@]3(C(=O)N(Cc4ccc(N5CCC5=O)cc4)c4ccccc43)[C@H]2C)cc1 | 0.554 | -0.163 | -0.164 | -0.127 | -0.564 | 0.189 | 0.142 | -0.96 (inactive) | -0.201 | -0.503 | 0.0655 | 0.297 (inactive) | 0.375 (inactive) | 3.51 (inactive) | 0.309 | 0.705 (inactive) | -0.177 | 1.13 | -0.231 | -0.313 |
| O=C(CS)NCCCCCCNC(=O)[C@H]1C[C@H]2C(=O)N[C@@H](Cc3ccccc3)C(=O)N2[C@H]1c1ccc(O)cc1 | -0.361 | 0.375 | -0.132 | 0.836 | 0.51 | 1.34 | 1.36 | 0.234 (inactive) | -0.571 | -0.928 | 1.53 | 0.407 (inactive) | 1.1 (inactive) | 1.12 (inactive) | 1.91 | -0.0352 (inactive) | -0.316 | 0.405 | 0.635 | -0.105 |
| C[N+](C)(C)CCCCCCNC(=O)[C@H]1C[C@H]2C(=O)N[C@@H](Cc3ccccc3)C(=O)N2[C@H]1c1ccc(O)cc1 | 0.18 | 0.375 | -0.0853 | 0.316 | 0.224 | 0.736 | 1.21 | 2.26 (inactive) | -0.0859 | 0.0373 | 1.53 | -0.327 (inactive) | 0.162 (inactive) | 0.0818 (inactive) | 2.56 | 0.441 (inactive) | -0.0769 | 1.18 | 0.98 | -0.136 |
| N#Cc1ccc(NN2C(C(O)c3ccc(F)cc3)C=CC3C(=O)N(c4ccccc4)C(=O)C32)cc1 (stereo not given) | -0.28 | -0.17 | 0.183 | -0.0175 | 0.47 | 1.4 | 1.07 | 0.0158 (inactive) | 0.87 | -0.353 | 1.24 | 0.537 (inactive) | 2.45 (inactive) | 2.57 (inactive) | 3.21 | -0.538 (inactive) | -0.0477 | -0.868 | 0.443 | -0.257 |
